PubChem BioAssay AID2685 (National Center for Advancing Translational Sciences (NCATS), 2010)
The whole screen tested about 320,000 compounds, of which about 2,100 (0.66%) were called active. About 53% were inconclusive and are not listed. Calls follow the shape of the dose curve; as a rule, active = well fitted inhibition curve with a large enough effect in the signal ratio, with a control signal flat (not every such curve was filed as active); inconclusive = small, poorly fitted or top-dose-only effect, or effect the other way, or a change in a side signal; inactive = flat fitted curve, though single readings scatter; the % refers to the signal ratio. The full list was thinned out, with actives kept by preference.

Assay: qHTS Assay for Lipid Storage Modulators in Drosophila S3 Cells;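 as to cell number change: cells counted by Cell Tracker Red CMTPX staining in the red channel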; as to lipid storage change, negative = inhibition: % is scaled to controls: 0 for no effect and ±100 for the full control effect
Details: BODIPY lipid droplet fluorescence, 18-24 h, cells fed with added oleic acid; cell number change: measured here: cell count max response; series mostly up to 46.1 µM; lipid storage change, negative = inhibition: at the top concentration
Procedure, shortened: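 Drosophila S3 cells got compounds at several concentrations plus oleic acid (400 uM solution). Laser-scanning cytometry with 488 nm excitation read lipid droplets at 500-530 nm and cells at 575-640 nm. Percent activity was relative to 20 uM Triacsin C.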
Potency is read from the fitted curve at half-maximal effect.

Structure (SMILES)	lipid storage change, negative = inhibition	cell number change	Potency	outcome
CCC(C(=O)NCc1ccco1)N(C(=O)CNS(=O)(=O)c1ccc(F)cc1)c1ccccc1F (stereo unspecified)	–	-1.9%	–	inactive
Cn1cnnc1Sc1nc2c(c(=O)n(C)c(=O)n2C)n1Cc1ccccc1Cl	3.49% (inactive)	16.5%	–	–
O=S(=O)(Nc1ccc(Cc2ccncc2)cc1)c1ccc(Cl)cc1	5.23% (inactive)	4.35%	–	–
O=C(CN1C(=O)CCS(=O)(=O)c2ccccc21)NCc1ccc2c(c1)OCO2	14.7% (inactive)	-18.6%	–	–
COc1ccc(-c2cc(C(=O)N3CCOCC3)no2)cc1OC	10.4% (inactive)	-3.96%	–	–
COc1ccc(C(=O)NCC(=O)NCCc2c[nH]c3ccccc23)cc1OC	5.27% (inactive)	7.36%	–	–
CNc1cccc2c1C(=O)c1ccccc1C2=O	–	-6.63%	11.6 µM (active)	–
COCCCn1c(C(=O)NC2CCCCC2C)cc2c(=O)n3cccc(C)c3nc21 (stereo unspecified)	–	8.96%	20.6 µM (active)	–
CCc1ccc(OCCCCCn2ccnc2)cc1	–	-11.6%	4.61 µM (active)	–
CCCC(O)(CCC)C(=O)NN(C(=O)OC)c1ccccc1	–	12.3%	–	inactive
COc1ccccc1NC(=O)CCNS(=O)(=O)c1ccc2c(c1)CC(C)N2C(=O)C1CC1 (stereo unspecified)	–	3.62%	–	inactive
CCC(C(=O)NC1CCCCC1)n1c(SCc2cccc(C)c2)nc2ccncc21 (stereo unspecified)	19.5% (inactive)	-1.51%	–	–
O=C(Nc1ncc(Cc2cccc(C(F)(F)F)c2)s1)C1CCCO1 (stereo unspecified)	-2.84% (inactive)	-4.39%	–	–
O=C1Nc2ccc(Br)cc2C1(O)c1ccccc1 (stereo unspecified)	3% (inactive)	20.9%	–	–
NC(=O)c1nsc(C(=O)N(CC(=O)NC2CCCCC2)c2ccc(Cl)cc2)c1N	–	-2.56%	14.6 µM (active)	–
COc1ccc(NS(=O)(=O)c2ccc(C)c(C(=O)N(C)Cc3ccc(OC)cc3OC)c2)cc1	-11.3% [at 0.0737 µM] (inactive)	–	–	–
Oc1[nH]c2ccccc2c1N=Nc1ncnc2c1oc1ccccc12	-11.9% (inactive)	8.73%	–	–
Cc1ccc2nsnc2c1NC(=O)c1cccc([N+](=O)[O-])c1	19.5% (inactive)	3.04%	–	–
COc1ccc(C(C)=O)cc1COC(=O)c1cc(C)oc1C	16.1% (inactive)	-12.2%	–	–
Cc1ccc(C2(C)NC(=O)N(CC(=O)Nc3ccc4c(c3)CCC4)C2=O)cc1 (stereo unspecified)	8.92% (inactive)	-12.5%	–	–
CC(C)CNC(=O)c1ccc(Cl)c(Cl)c1	11.7% (inactive)	-14.4%	–	–
CC(C)(C)NC(=O)C(c1ccc(F)cc1)N(Cc1ccco1)C(=O)c1csnn1 (stereo unspecified)	13.7% (inactive)	-0.0921%	–	–
CCOC(=O)c1cc(-c2ccc(OC)cc2)n(CCC(=O)NC2CCN(Cc3ccccc3)CC2)c1C	4.21% (inactive)	11%	–	–
Cc1ccc(NC(=O)CCC(=O)NNS(=O)(=O)c2ccc(Cl)cc2)cc1C	–	-13.3%	–	inactive

Structure (SMILES)	lipid storage change, negative = inhibition	cell number change	Potency	outcome
CCOc1cc(-c2cc(-c3ccc(C)o3)nc(N)c2C#N)ccc1O	–	-0.884%	–	inactive
CCc1ccc2oc(-c3ccc(NC(C)=O)cc3)nc2c1	–	–	11.6 µM (active)	–
N/C(=N/O)c1nc(N2CCCC2)nc(N2CCCC2)n1	11.2% (inactive)	6.44%	–	–
CCOC(=O)N=S(N)(=O)c1ccccc1 (stereo unspecified)	–	-1.15%	14.6 µM (active)	–
Cc1cc(Cl)c2oc(C(=O)N(C)CCCCN3CCOCC3)c(C)c2c1	–	-10.7%	1.3 µM (active)	–
CCOC(=O)COc1ccc(Br)cc1/C=C1\SC(N)=NC1=O	–	-21.5%	5.8 µM (active)	–
Cc1ccc(CCNC(=O)CCNS(=O)(=O)c2ccc3c(c2)oc(=O)n3C)cc1	9.42% (inactive)	0.906%	–	–
Cc1noc(C)c1CCC(=O)NC1CCCN(Cc2ccc(CC(C)C)cc2)C1 (stereo unspecified)	–	–	–	inactive
COc1ccccc1/C=C/C1(C(=O)NC2CCCC2)CC(=O)N1c1ccc(F)cc1 (stereo unspecified)	-14.5% (inactive)	-14.3%	–	–
CSc1nnc(-c2sc3cc(Cl)ccc3c2Cl)n1C	–	-10.5%	23.1 µM (active)	–
CC1Cc2ccccc2N1C(=O)CNc1ccccc1N1CCCCC1 (stereo unspecified)	-0.0673% (inactive)	1.48%	–	–
Cc1ncsc1C(=O)Nc1cccc(C(F)(F)F)c1	8.39% (inactive)	22.3%	–	–
COC(=O)c1cccc(NC(=O)NC(=O)c2ccccc2Cl)c1	-0.414% (inactive)	-8.19%	–	–
CCc1ccc(/C=C2\SC(=S)N(CCC(=O)NC3=NCCS3)C2=O)cc1	-19.7% (inactive)	–	–	–
O=C(c1ccc(S(=O)(=O)Nc2cccc(C(F)(F)F)c2)cc1)N1CCC1	18.7% (inactive)	1.62%	–	–
CCCn1c(/C=N/Nc2nc3ccccc3[nH]2)nc2ccccc21	–	-13.7%	13 µM (active)	–
Cc1ccc(S(=O)(=O)CCSc2ccc(C(F)(F)F)cn2)cc1	6.53% (inactive)	21.4%	–	–
CCCn1cc(S(=O)(=O)c2ccc(OC)cc2)c(=O)c2cc(OCC)ccc21	–	–	–	inactive
COc1ccc(C(CCN2CCCC(C)C2)c2c(OC)cc(OC)c3c(C)cc(=O)oc23)cc1 (stereo unspecified)	0.351% (inactive)	7.77%	–	–
C/C(=C\c1ccco1)C1Nc2cccc3cccc(c23)N1	–	-14.8%	18.4 µM (active)	–
COc1ccc(CN2CCN(Cc3cc4ccccc4o3)CC2CCO)c(F)c1 (stereo unspecified)	24.4% (inactive)	5.21%	–	–
COc1ccc(C2=NCCn3nc4cc(OC)ccc4c32)cc1	3.18% (inactive)	-20.7%	–	–
COc1ccccc1NC(=O)C1CCCN(c2ncnc3c2nc2n3CCCCC2)C1 (stereo unspecified)	–	-12.6%	–	inactive
CC1CCCC(NC(=O)COC(=O)c2cccs2)C1C (stereo unspecified)	2.84% (inactive)	0.184%	–	–
